Assay results published in PubChem BioAssay (Tox21).
“And” between values parts separate entries of the source, which are not always exact repeats. Identical values can stand only once. Results filed as inconclusive are left out. Entries that show only a call come without a potency. The source made the active and inactive calls. Calls follow the shape of the dose curve; as a rule, active = well fitted activation curve with a large enough effect in the repeat runs; inconclusive = weak or mixed curves; inactive = flat fitted curve, though single readings scatter.
Potency is read from the fitted curve at half-maximal effect.

Experiment: A CellTox Green Cytotoxicity Assay to monitor cytotoxicity in HepG2 cells - 40 hour (AID 1224879); also: nearly all actives have a fitted effect of over 40% in size
Settings: CellTox Green fluorescence; series mostly up to 76.8 µM
From the text: National Center for Advancing Translational Sciences [NCATS]
NIH Chemical Genomics Center [NCGC]
U.S. Environmental Protection Agency [EPA]
National Institutes of Environmental Health Sciences [NIEHS]
National Toxicology Program [NTP]
Cell-based models are critical for drug discovery. Determining the natural cytotoxic effects resulting from test compounds is an essential research activity. A CellTox Green Cytotoxicity Assay to monitor cytotoxicity in real time of continues cell culture during 40 hours of the compound treatment was used to screen Tox21 10K library compounds in HepG2 cells. CellTox Green Cytotoxicity Assay is a nonlytic, homogeneous, biofluorescent method to measure cytotoxicity in cell culture after experimental manipulation. The assay system uses a proprietary asymmetric cyanine dye that is excluded from viable cells but preferentially stains the dead cell's DNA. […] Viable cells produce no appreciable increases in fluorescence. Therefore, the fluorescence signal produced by the binding interaction with dead cell DNA is proportional to cytotoxicity.
The mixture of HepG2 cell suspension and reagents were dispensed at 600cells/6 ul/well in 1536-well tissue culture treated black solid bottom plates using a Multidrop dispenser. After the assay plates were incubated at a 37 C/5% CO2 incubator for 5 hours, 23 nL of compounds dissolved in DMSO, positive and negative controls was transferred to the assay plate by a pintool work station. The plates were incubated at 37 C for 40 hours. The fluorescence intensity were measured at 0h, 8h, 16h, 24h, 32h and 40h time points using ViewLux plate reader during compound treatment.
In the case of `OC[C@@H](O)[C@@H](O)[C@H](O)[C@@H](O)CO`, the Potency is reported as “inactive”. In the case of `CN(CCOc1ccc(CC2SC(=O)NC2=O)cc1)c1ccccn1` (stereo not given), the Potency is reported as “inactive”. In the case of `O=C(c1ccc(O)cc1)c1ccc(O)cc1O`, the Potency is reported as “inactive”. In the case of `OCC1CCCO1` (stereo not given), the Potency is reported as “inactive”. With `Nc1c(S(=O)(=O)O)cc(Br)c2c1C(=O)c1ccccc1C2=O` the Potency was “inactive”. In the case of `CCC(=O)O`, the Potency is reported as “inactive”. In the case of `CN(C)c1ccc(C(=N)c2ccc(N(C)C)cc2)cc1`, the Potency is reported as 4.31 µM (active) and 18.8 µM (active). In the case of `CN(C)c1cccc(O)c1`, the Potency is reported as “inactive”. For `Nc1cc(-c2ccncc2)c[nH]c1=O`, the Potency was “inactive”. For `C=C(C)C(=O)OCCCCCC`, the Potency was “inactive”. With `C=C(C#N)C(=O)OCC` the Potency was “inactive”. For `CCCCC(CC)COC(=O)CCCCCCCC(=O)OCC(CC)CCCC` (stereo not given), the Potency was 43.6 µM (active). With `O=S(=O)(O)c1cc(S(=O)(=O)O)c2c(N=Nc3ccccc3)c(O)ccc2c1` the Potency was “inactive”. With `Clc1ccc(Cl)c(Cl)c1Cl` the Potency was “inactive”. With `CCOC(=O)/C=C\C(=O)OCC` the Potency was “inactive”. With `CC#C[C@]1(O)CC[C@H]2[C@@H]3CCC4=CC(=O)CCC4=C3[C@@H](c3ccc(N(C)C)cc3)C[C@@]21C` the Potency was “inactive”. In the case of `NCCc1ccc(O)c(O)c1`, the Potency is reported as “inactive”. In the case of `Nc1nc2ncc(CNc3ccc(C(=O)N[C@@H](CCC(=O)O)C(=O)O)cc3)nc2c(=O)[nH]1`, the Potency is reported as “inactive”. With `CC1CC(OC(=O)c2ccccc2O)CC(C)(C)C1` (stereo not given) the Potency was “inactive”. With `NC(=O)NNc1ccccc1` the Potency was “inactive”. For `COCC(C)O` (stereo not given), the Potency was “inactive”. For `CCCCCCCCCCC=CC1CC(=O)OC1=O` (stereo not given), the Potency was “inactive”. For `O=C(c1cc(O)c(O)c(O)c1)c1ccc(O)c(O)c1O`, the Potency was “inactive”. For `C=C1C2CCC(C2)C1(C)C` (stereo not given), the Potency was “inactive”. With `CC(C)(C)C1CCC(O)CC1` (stereo not given) the Potency was “inactive”. With `CCCCCCCCCC(=O)O` the Potency was “inactive”. With `Cc1cc(Cc2ccc(N)c(C)c2)ccc1N` the Potency was “inactive”. In the case of `C[C@@H]1O[C@@H](OC[C@H]2O[C@@H](Oc3c(-c4ccc(O)c(O)c4)oc4cc(O)cc(O)c4c3=O)[C@H](O)[C@@H](O)[C@@H]2O)[C@H](O)[C@H](O)[C@H]1O`, the Potency is reported as “inactive”. With `CC(=O)[C@@]1(O)CC[C@H]2[C@@H]3CCC4=CC(=O)CC[C@]4(C)[C@H]3CC[C@@]21C` the Potency was “inactive”. For `C=C(C)C(=O)OCCC[Si](OC)(OC)OC`, the Potency was “inactive”. With `CCCCC(CC)COC(=O)/C=C\C(=O)OCC(CC)CCCC` (stereo not given) the Potency was “inactive”. In the case of `Oc1c(Cl)cc(Cl)c(Cl)c1Cl`, the Potency is reported as “inactive”. In the case of `OC1CCCC1`, the Potency is reported as “inactive”. For `O=C(O)c1cc(-c2ccccc2)nc2ccccc12`, the Potency was “inactive”. For `CCCCCCOC(C)=O`, the Potency was “inactive”. With `CCCCOCCOCCOC(=O)CCCCC(=O)OCCOCCOCCCC` the Potency was “inactive”. In the case of `NCc1cccc(CN)c1`, the Potency is reported as “inactive”. For `Oc1ccc(OCc2ccccc2)cc1`, the Potency was “inactive”. In the case of `CC(C)(CO)COC(=O)C(C)(C)CO`, the Potency is reported as “inactive”. For `CCCCC/C=C\C/C=C\CCCCCCCC(=O)OC`, the Potency was “inactive”.
